Experimental data as given in the supplement of paper PMC10720658.
± gives the standard deviation of the averaged measurements.

system: AEK1 (Tb927.3.2440); assay: percent reduction in TR-FRET probe signal relative to DMSO control; higher = stronger displacement of ATP-site probe (binding); settings: 1 µM; incubation time 1 h

Row | Structure (SMILES) | percent reduction in TR-FRET probe signal [%]
1 | CCCCCCCCCCCCCCCCOP(=O)([O-])OCC[N+](C)(C)C [Miltefosine] | 4.96 ± 18
2 | O=[N+]([O-])c1cnc(Sc2nnc(O)n2-c2ccc3c(c2)OCCO3)s1 | 0.0867 ± 3.4
3 | CCN(CC)CCCCNc1ncc2cc(-c3cc(OC)cc(OC)c3)c(NC(=O)NC(C)(C)C)nc2n1 | -17.7 ± 31
4 | O=C1NC(=O)C(c2ccccc2[N+](=O)[O-])=C1Nc1ccc(O)c(Cl)c1 | -2.58 ± 9.4
5 | CCN1CCN(Cc2ccc(Nc3ncc(F)c(-c4cc(F)c5nc(C)n(C(C)C)c5c4)n3)nc2)CC1 | -4.88 ± 6.8
6 | Cc1c(CN2CCN(C(=O)[C@H](C)O)CC2)sc2c(N3CCOCC3)nc(-c3cnc(N)nc3)nc12 | 0.467 ± 7.8
7 | CO[C@@H](C(=O)N1Cc2[nH]nc(NC(=O)c3ccc(N4CCN(C)CC4)cc3)c2C1)c1ccccc1 | 24.2 ± 6.1
8 | COc1cc(Nc2c(C#N)cnc3cc(OCCCN4CCN(C)CC4)c(OC)cc23)c(Cl)cc1Cl [Bosutinib (SKI-606)] | 0.893 ± 13
9 | O=C1NC(=O)C(c2cnc3ccccn23)=C1c1cn2c3c(cc(F)cc13)CN(C(=O)N1CCCCC1)CC2 | -14.7 ± 8.7
10 | CNC(=O)c1ccccc1Sc1ccc2c(/C=C/c3ccccn3)n[nH]c2c1 [Axitinib] | 52.4 ± 18
11 | Oc1cc(O)cc(/C=C/c2ccc(O)c(O)c2)c1 [Piceatannol] | 44.1 ± 8
12 | O=C(Nc1ccc(OC(F)(F)F)cc1)c1sccc1NCc1ccnc2ccccc12 | -8.08 ± 5.7
13 | Nc1nc(NCCNc2ncc(-n3ccnc3)c(-c3ccc(Cl)cc3Cl)n2)ccc1[N+](=O)[O-] | 4.72 ± 12
